# From the supplement of paper PMC12819154, “High-throughput peptide-centric local stability assay extends protein–ligand identification to membrane proteins, tissues and bacteria” (Nature Structural & Molecular Biology, 2025)
# Compound: CN[C@@H]1C[C@H]2O[C@@](C)([C@@H]1OC)n1c3ccccc3c3c4c(c5c6ccccc6n2c5c31)C(=O)NC4 [staurosporine]
# Assay: log2 fold change of tryptic peptide abundance, ligand vs vehicle (limited proteolysis) (log2 ratio); higher = more trypsin-susceptible (destabilized)
# Conditions: ligand concentration: 20 uM; sample: K562 cleared lysate; digestion: 4 min, 22 C (HT-PELSA RT4min, Orbitrap Astral)
# UniProt Q13177, sequence (Q13177 whole entry): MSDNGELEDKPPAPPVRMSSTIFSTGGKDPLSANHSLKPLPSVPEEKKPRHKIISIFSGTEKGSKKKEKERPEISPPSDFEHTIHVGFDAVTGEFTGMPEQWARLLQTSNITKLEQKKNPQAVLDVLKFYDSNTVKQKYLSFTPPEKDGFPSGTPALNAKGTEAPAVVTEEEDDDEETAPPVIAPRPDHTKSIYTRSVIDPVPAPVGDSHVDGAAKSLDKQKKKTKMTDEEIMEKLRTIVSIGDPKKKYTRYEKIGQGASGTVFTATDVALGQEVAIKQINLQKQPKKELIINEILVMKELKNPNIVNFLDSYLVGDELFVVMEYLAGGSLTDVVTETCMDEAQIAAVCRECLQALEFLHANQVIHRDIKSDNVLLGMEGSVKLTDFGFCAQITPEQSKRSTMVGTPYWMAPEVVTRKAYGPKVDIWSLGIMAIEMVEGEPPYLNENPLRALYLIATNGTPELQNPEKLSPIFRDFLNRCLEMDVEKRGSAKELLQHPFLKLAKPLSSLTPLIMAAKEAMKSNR
# UniProt P56192, sequence (P56192 whole entry): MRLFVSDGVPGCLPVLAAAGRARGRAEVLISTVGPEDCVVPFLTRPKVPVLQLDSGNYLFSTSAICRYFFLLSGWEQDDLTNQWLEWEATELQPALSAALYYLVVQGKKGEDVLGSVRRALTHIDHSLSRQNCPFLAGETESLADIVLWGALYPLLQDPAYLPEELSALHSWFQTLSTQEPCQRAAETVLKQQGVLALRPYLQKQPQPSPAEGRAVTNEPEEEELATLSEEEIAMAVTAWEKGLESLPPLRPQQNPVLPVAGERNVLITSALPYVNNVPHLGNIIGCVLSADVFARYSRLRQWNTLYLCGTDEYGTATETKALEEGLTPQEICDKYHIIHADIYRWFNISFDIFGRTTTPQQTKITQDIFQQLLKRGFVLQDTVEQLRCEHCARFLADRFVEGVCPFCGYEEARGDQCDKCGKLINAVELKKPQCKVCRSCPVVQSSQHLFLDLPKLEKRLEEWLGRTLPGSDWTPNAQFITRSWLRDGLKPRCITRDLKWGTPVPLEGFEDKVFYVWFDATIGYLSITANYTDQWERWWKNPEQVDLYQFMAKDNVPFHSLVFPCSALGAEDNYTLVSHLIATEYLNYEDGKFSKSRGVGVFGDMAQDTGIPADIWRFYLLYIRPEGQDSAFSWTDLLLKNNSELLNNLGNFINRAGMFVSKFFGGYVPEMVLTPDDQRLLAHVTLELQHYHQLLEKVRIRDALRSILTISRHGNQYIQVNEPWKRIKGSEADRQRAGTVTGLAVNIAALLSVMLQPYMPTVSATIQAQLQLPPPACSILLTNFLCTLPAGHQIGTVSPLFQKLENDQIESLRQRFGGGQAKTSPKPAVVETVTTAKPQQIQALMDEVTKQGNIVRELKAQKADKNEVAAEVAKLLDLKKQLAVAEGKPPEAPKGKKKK
# UniProt Q13470, sequence (Q13470 whole entry): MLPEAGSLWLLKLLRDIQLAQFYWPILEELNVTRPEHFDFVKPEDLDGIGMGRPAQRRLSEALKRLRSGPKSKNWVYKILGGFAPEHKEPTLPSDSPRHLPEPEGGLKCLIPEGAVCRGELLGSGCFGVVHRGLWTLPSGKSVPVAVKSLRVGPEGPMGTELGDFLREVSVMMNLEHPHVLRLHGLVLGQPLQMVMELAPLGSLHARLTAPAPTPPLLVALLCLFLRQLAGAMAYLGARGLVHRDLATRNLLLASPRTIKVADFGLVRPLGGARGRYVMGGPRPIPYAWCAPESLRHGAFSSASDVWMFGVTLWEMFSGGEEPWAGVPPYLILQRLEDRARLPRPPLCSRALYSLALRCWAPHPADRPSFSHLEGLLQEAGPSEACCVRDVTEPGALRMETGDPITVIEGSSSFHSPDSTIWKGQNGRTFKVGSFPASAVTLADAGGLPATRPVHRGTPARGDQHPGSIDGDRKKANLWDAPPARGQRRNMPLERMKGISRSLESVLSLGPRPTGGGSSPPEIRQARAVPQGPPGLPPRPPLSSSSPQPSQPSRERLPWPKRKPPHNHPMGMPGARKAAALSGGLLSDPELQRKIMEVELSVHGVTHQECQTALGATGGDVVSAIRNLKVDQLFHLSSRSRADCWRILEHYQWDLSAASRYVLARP
# UniProt Q96GX5, sequence (Q96GX5 whole entry): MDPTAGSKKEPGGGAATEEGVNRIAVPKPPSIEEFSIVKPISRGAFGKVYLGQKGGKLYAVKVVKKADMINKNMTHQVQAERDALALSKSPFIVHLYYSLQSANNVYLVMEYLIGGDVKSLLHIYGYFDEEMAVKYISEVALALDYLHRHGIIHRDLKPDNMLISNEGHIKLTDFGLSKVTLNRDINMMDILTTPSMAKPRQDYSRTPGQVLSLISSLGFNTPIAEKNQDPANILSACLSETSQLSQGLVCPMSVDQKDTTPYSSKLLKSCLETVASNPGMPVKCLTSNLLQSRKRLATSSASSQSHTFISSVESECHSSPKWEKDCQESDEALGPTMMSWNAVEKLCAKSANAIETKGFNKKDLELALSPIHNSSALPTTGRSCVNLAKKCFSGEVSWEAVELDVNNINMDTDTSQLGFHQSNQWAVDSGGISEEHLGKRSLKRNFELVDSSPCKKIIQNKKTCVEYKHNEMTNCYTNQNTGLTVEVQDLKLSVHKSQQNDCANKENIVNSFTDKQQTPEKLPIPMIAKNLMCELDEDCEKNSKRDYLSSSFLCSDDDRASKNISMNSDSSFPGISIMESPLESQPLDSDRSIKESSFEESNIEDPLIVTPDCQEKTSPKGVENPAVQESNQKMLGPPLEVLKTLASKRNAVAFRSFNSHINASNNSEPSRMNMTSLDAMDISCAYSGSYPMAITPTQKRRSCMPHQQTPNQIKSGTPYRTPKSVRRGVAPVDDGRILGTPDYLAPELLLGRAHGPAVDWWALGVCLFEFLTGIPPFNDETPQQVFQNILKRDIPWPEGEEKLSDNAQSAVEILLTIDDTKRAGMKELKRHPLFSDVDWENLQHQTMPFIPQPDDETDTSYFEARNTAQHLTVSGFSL
# UniProt Q9BTE7, sequence (Q9BTE7 whole entry): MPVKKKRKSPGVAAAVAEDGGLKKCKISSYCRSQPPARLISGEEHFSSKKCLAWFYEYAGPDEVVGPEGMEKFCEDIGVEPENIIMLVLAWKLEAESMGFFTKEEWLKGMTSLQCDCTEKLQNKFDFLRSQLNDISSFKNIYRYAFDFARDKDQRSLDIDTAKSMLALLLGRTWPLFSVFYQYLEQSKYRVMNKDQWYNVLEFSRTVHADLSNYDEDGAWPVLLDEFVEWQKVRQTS
# UniProt P0DMV8, sequence (P0DMV8 whole entry, looked up): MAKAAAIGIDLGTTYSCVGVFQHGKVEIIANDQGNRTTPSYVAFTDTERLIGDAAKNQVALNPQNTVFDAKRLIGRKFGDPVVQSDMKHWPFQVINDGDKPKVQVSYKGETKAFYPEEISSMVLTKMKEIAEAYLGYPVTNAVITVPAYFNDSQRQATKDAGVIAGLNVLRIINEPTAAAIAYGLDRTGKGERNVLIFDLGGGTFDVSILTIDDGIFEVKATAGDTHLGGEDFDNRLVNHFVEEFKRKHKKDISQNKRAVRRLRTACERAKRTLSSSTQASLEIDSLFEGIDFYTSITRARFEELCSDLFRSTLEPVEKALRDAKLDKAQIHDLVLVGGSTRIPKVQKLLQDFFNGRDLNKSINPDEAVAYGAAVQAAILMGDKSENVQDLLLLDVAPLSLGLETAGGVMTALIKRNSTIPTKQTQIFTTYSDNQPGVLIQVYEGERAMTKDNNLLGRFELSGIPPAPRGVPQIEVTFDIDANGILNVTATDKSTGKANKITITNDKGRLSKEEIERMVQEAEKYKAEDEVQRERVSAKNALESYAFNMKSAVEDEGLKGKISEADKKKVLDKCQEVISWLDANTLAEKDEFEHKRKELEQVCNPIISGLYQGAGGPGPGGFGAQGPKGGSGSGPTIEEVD
# UniProt Q8TBX8, sequence (Q8TBX8 whole entry): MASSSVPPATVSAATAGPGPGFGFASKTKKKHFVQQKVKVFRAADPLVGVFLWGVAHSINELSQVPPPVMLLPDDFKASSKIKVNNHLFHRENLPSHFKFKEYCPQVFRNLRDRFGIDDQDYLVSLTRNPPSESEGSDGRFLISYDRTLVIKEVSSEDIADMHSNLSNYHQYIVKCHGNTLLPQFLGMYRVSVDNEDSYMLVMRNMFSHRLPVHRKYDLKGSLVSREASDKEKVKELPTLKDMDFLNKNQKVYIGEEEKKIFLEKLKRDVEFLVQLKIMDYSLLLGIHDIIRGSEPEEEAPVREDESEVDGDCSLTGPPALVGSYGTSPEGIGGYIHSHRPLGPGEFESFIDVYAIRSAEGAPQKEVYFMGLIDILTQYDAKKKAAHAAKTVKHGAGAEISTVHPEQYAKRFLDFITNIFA
# UniProt Q96RR4, sequence (Q96RR4 whole entry, looked up): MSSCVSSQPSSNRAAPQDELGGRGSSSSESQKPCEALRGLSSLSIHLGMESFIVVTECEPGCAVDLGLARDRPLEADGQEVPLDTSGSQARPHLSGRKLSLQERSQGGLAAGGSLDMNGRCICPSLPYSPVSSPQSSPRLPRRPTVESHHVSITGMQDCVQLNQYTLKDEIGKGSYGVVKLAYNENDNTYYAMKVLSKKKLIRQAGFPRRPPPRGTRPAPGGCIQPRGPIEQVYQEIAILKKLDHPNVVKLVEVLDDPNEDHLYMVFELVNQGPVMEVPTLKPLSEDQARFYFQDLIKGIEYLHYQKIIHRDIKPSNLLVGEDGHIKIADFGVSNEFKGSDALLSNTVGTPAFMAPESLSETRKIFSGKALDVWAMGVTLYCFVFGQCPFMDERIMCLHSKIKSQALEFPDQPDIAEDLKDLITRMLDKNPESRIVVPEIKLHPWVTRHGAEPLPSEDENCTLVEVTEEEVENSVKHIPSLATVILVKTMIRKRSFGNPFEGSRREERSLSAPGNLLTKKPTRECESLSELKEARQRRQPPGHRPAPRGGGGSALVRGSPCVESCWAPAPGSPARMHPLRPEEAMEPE
row,Target,log2 fold change
1,"PAK2 (peptide sequence: MTDEEIMEK, peptide start residue: 227) (UniProt Q13177)",-2.15
2,"MARS (peptide sequence: SCPVVQSSQHLFLDLPK, peptide start residue: 440) (UniProt P56192)",0.233
3,"CAMKK2 (peptide sequence: FYFQDLIK, peptide start residue: 291) (UniProt Q96RR4)",-2.2
4,"TNK1 (peptide sequence: VADFGLVRPLGGAR, peptide start residue: 261) (UniProt Q13470)",-3.64
5,"UniProt Q8TBX8 (peptide sequence: HGAGAEISTVHPEQYAK, peptide start residue: 394)",-1.92
6,"MASTL (peptide sequence: IAVPKPPSIEEFSIVKPISR, peptide start residue: 24) (UniProt Q96GX5)",-1.05
7,"UniProt P0DMV8 (peptide sequence: LLQDFFNGR, peptide start residue: 349)",0.293
8,"DCUN1D5 (peptide sequence: SMLALLLGR, peptide start residue: 164) (UniProt Q9BTE7)",1.45
